# PubChem BioAssay (NCATS)
# Records with an inconclusive call do not appear. A call without a number means that no potency is given here. Calls of active or inactive are those of the source. Calls follow the shape of the dose curve; as a rule, active = well fitted curve in the direction sought with a large enough effect; inconclusive = small, poorly fitted or top-dose-only effect, or another doubt; inactive = no such curve, though single readings can be large; an effect the other way counts as inactive or inconclusive.
# Columns and labels:
# [1] = system: Zika virus NS2B-NS3 protease (unlinked complex); assay: Primary screen GU Rhodamine qHTS for Zika virus inhibitors: Unlinked NS2B-NS3 protease assay (AID 1347159); also: nearly all actives have a fitted effect of over 60% in size; also: potency is read from the fitted curve at half-maximal effect
# In short: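 Compounds, tested up to 114 microM, were incubated for 15 minutes with 25 nM unlinked NS2B-NS3 protease at pH 8.0. Cleavage of 1.5 microM Rhodamine110 substrate was then followed by fluorescence for 15 minutes.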
# [2] = system: Zika virus NS2B-NS3 protease (linked construct); assay: Primary screen NINDS Rhodamine qHTS for Zika virus inhibitors (AID 1347160); also: nearly all actives have a fitted effect of over 55% in size
# In short: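 Percent inhibition, normalized to uninhibited and enzyme-free controls, is fitted to a 4-parameter Hill equation. Fluorescence change comes from a 15-min cleavage of 1.5 microM bis-peptide Rhodamine110 substrate by 25 nM linked NS2B-NS3 at room temperature.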
# [3] = qHTS to identify inhibitors of the type 1 interferon - major histocompatibility complex class I in skeletal muscle: primary screen against the NCATS Mechanism Interrogation Plate v5.0 (MIPE) Libary (AID 1347411); also: nearly all actives have a fitted effect of over 65% in size; also: potency is read from the fitted curve at half-maximal effect
# In short: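 Immortalized human myoblasts (C25cl48) with HiBit knocked into endogenous HLA-B*08:01 were stimulated with 4 ng/ml IFN-beta and given compounds in 11-point 1:3 titration from 46 uM. After 24 h at 37 C, lytic HiBiT luminescence was read.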
# [4] = target: Calcium and integrin-binding protein 1 (Homo sapiens) (UniProt Q99828); assay: Primary qHTS for Identification of Calcium Integrin Binding Protein 1 (CIB1) Competitor (AID 1508620);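 also: GST tagged CIB1 binding a fluorescein labelled alphaIIb integrin peptide tracer; top concentration of the series differs between compounds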
# Chain of Calcium and integrin-binding protein 1 (Homo sapiens) (Q99828 whole entry, looked up): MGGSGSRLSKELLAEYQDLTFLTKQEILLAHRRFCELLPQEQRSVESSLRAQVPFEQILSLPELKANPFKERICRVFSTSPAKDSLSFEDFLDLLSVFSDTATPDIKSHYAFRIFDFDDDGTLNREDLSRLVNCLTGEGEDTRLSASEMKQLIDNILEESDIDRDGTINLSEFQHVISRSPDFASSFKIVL
# In short: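 CIB1-GST (1 uM final) and compound incubated 15 min at room temperature before adding FITC-alphaIIb peptide tracer (100 nM final). Competition for binding read by fluorescence polarization (ex 480, em 540) after another 15 min at room temperature.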
# [5] = Confirmatory screen NINDS Rhodamine qHTS for Zika virus inhibitors (AID 1347161); also: nearly all actives have a fitted effect of over 60% in size; also: potency is read from the fitted curve at half-maximal effect
# In short: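 Kinetic fluorescence (Ex 480 nm, Em 540 nm) over 15 min with 1.5 microM Rhodamine110 peptide and 25 nM linked protease.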
# [6] = system: Zika virus NS2B-NS3 protease (linked); assay: 384 well plate NINDS AMC confirmatory qHTS for Zika virus inhibitors (AID 1347163);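 also: linked protease at 5 30 or 60 nM final depending on run; fluorescence of AMC released from Ac-VKTGKR-AMC peptide cleaved by the protease; top concentration of the series differs between compounds; nearly all actives have a fitted effect of over 50% in size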
# In short: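 Linked NS2B-NS3 protease (final 5 nM, 30 nM or 60 nM) was preincubated with compounds (final up to 1 mM) for ~15 minutes. Ac-VKTGKR-AMC substrate (final 30 microM) then reacted for 25 minutes at room temperature in the dark. Fluorescence (ex 355/em 460 nm) was normalized to no-enzyme and no-inhibitor controls.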
# [7] = system: Zika virus NS2B-NS3 protease (linked construct); assay: 384 well plate NINDS Rhodamine confirmatory qHTS for Zika virus inhibitors (AID 1347164); also: potency is read from the fitted curve at half-maximal effect; nearly all actives have a fitted effect of over 65% in size
# In short: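 Cleavage of Ac-LKRR-Rhodamine 110 (10 microM final) by linked protease (final 5, 30 or 60 nM) was followed as fluorescence at 485/538 nm after 25 min, room temperature, dark. Compounds preincubated ~15 min.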
# [8] = Tertiary RLuc qRT-PCR qHTS assay for Zika virus inhibitors (AID 1347169); also: potency is read from the fitted curve at half-maximal effect; nearly all actives have a fitted effect of over 55% in size
# In short: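 Inhibition of ZIKV-RLuc replication in Vero cells, read as Renilla luminescence 1-1.5 hrs after live-cell substrate addition, following 48-72 hrs infection at MOI 1-2 in presence of compound.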
# [9] = Vero cells viability qHTS for Zika virus inhibitors (AID 1347167)
# In short: (§1)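 Compounds were tested in concentration series on cells grown in DMEM containing 4% FBS. After 24 to 48 hours, cellular ATP was measured by luminescence with CellTiter Glo.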
# [10] = qHTS to identify inhibitors of the type 1 interferon - major histocompatibility complex class I in skeletal muscle: primary screen against the NCATS LOPAC collection (AID 1347405);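 also: lytic HiBiT luminescence reporting HLA-B protein level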
# In short: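 CRISPR-engineered immortalized human myoblasts (C25cl48) with HiBiT fused to endogenous HLA-B*08:01, stimulated with 4 ng/ml IFN-beta. LOPAC compounds tested as a 7-point 1:4.3 titration (top 46 uM final), 24 h at 37 C; lytic HiBiT luminescence read.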
# [11] = qHTS for inhibitors of adenylyl cyclases using a fission yeast platform: a pilot screen against the NCATS LOPAC library (AID 1347410)
# In short: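 Inhibition of GNAS-stimulated AC9 activity in S. pombe was inferred from derepression of a PKA-repressed fbp1-GFP reporter, measured as cytometric fluorescence after 18 h at 30C with compounds at up to 57 µM.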
# [12] = Validation qHTS assay for inhibitors of Activation Induced Cytidine Deaminase (AID): UDG Counterscreen signal (AID 1347427)
# In short: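 Counterscreen read of UDG activity (2 U/mL, 4/3x) in the FRET deamination format with AID (1 uM, 4/3x), DJC20/DJC23 substrates (250 nM, 4x), 4 h at room temperature. NaOH stop, fluorescence at 560 ex/665 em.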
# [13] = target: Single-stranded DNA cytosine deaminase (Homo sapiens) (UniProt Q9GZX7); assay: Validation qHTS assay for inhibitors of Activation Induced Cytidine Deaminase (AID): AID signal (AID 1347429)
# Chain of Single-stranded DNA cytosine deaminase (Homo sapiens) (Q9GZX7 whole entry, looked up): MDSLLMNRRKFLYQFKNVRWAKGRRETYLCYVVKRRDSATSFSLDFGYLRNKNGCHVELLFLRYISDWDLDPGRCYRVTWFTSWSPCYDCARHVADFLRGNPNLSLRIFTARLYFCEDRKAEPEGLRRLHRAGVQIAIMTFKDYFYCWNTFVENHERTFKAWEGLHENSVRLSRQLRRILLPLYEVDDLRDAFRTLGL
# In short: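 FRET deamination assay: 1 uM AID (4/3x stock) with UDG, compound up to 114 uM, then 250 nM DJC20/DJC23 substrate (4x stock) for 4 hr at room temperature. NaOH added, 30 min; fluorescence read 540/590 nm.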
# [14] = Primary qHTS for inhibitors of La Crosse Virus (LACV) - induced cell death in SH-SY5Y cells (AID 1508616);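 also: top concentration of the series differs between compounds; higher means more rescue of cells from virus-induced death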
# In short: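 SH-SY5Y cells (6000/well) plated 24 h, then given compounds by pin transfer and LACV at 0.01 MOI for 6 days at 37C. Viability measured by ATPLite luminescence, normalized to infected DMSO and uninfected DMSO.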
# [15] = target: Calcium and integrin-binding protein 1 (Homo sapiens) (UniProt Q99828); assay: Validation qHTS for Identification of Calcium Integrin Binding protein 1 (CIB1) Competitor (AID 1508618)
# In short: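 In this qHTS validation, the LOPAC set (up to 114 uM) was tested for blocking CIB1 binding to a fluorescein-tagged alphaIIb peptide, with FP detection at 480/540 nm.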
# [16] = HepG2 cells viability qHTS for Zika virus inhibitors (AID 1347168); also: potency is read from the fitted curve at half-maximal effect
# In short: as §1
compound,measurement,setting,value
COc1cc2nccc(Oc3ccc(NC(=O)C4(C(=O)Nc5ccc(F)cc5)CC4)cc3)c2cc1OC,Potency,[1],inactive
same,Potency,[2],inactive
same,Potency,[3],8.29 µM (active)
CCCn1c(=O)c2[nH]c(-c3cnn(Cc4cccc(C(F)(F)F)c4)c3)nc2n(CC)c1=O,Potency,[1],inactive
same,Potency,[2],inactive
same,Potency,[3],inactive
same,outcome,[4],inactive
COc1ccc2c(c1)CC[C@@H](CN(C)CC(=O)O)[C@H]2c1ccccc1,Potency,[1],inactive
same,Potency,[2],inactive
same,Potency,[3],inactive
O=C(Nc1cn[nH]c1-c1nc2ccc(CN3CCOCC3)cc2[nH]1)NC1CC1,Potency,[1],inactive
same,Potency,[2],inactive
same,Potency,[3],3.3 µM (active)
CC1COC2(CCN(c3nc(=O)c4cc(C(F)(F)F)cc([N+](=O)[O-])c4s3)CC2)O1 (configuration not stated),Potency,[1],inactive
same,Potency,[2],inactive
same,Potency,[3],inactive
same,outcome,[4],inactive
c1nc2nc(Nc3ccc(N4CCOCC4)cc3)nc(NC3CCCCC3)c2[nH]1,Potency,[1],inactive
same,Potency,[2],inactive
same,Potency,[3],2.94 µM (active)
same,outcome,[4],inactive
CCn1nnc2c(N3CCOCC3)nc(-c3ccc(NC(=O)Nc4ccc(C(=O)N5CCN(C)CC5)cc4)cc3)nc21,Potency,[1],inactive
same,Potency,[2],inactive
O=C(O)Cn1nnc(-c2cc(N3CCC(Oc4cc(F)ccc4Br)CC3)no2)n1,Potency,[1],22.4 µM (active)
same,Potency,[2],inactive
same,Potency,[5],35 µM (active)
same,Potency,[6],inactive
same,Potency,[7],79.4 µM (active)
same,Potency,[8],1.17 µM (active)
same,Potency,[3],inactive
same,outcome,[4],inactive
N#CCNC(=O)c1ccc(-c2ccnc(Nc3ccc(N4CCOCC4)cc3)n2)cc1,Potency,[1],inactive
same,Potency,[2],inactive
same,Potency,[3],11.7 µM (active)
COc1cccc(Nc2c(C(N)=O)cnc3c(C)cc(S(=O)(=O)c4cccc(C(=O)N(C)C)c4)cc23)c1,Potency,[1],inactive
same,Potency,[2],inactive
same,Potency,[3],inactive
CCc1cc2c(cc1N1CCC(N3CCOCC3)CC1)C(C)(C)c1[nH]c3cc(C#N)ccc3c1C2=O,Potency,[1],inactive
same,Potency,[2],inactive
same,Potency,[3],inactive
O=c1c2ccccc2nc2n1CCc1c-2[nH]c2ccccc12,Potency,[1],inactive
same,Potency,[2],inactive
same,Potency,[5],62.2 µM (active)
same,Potency,[6],inactive
same,Potency,[7],56.2 µM (active)
same,Potency,[9],inactive
same,outcome,[10],inactive
same,outcome,[11],inactive
same,outcome,[12],inactive
same,outcome,[13],inactive
same,outcome,[14],inactive
same,outcome,[15],inactive
same,outcome,[4],inactive
Cc1cc(Nc2cc(CN3CCOCC3)c3nc(C)c(Cc4ccc(Cl)cc4F)n3n2)n[nH]1,Potency,[1],inactive
same,Potency,[2],inactive
same,Potency,[3],5.23 µM (active)
same,outcome,[4],inactive
CNC(=O)c1c(F)cccc1Nc1nc(Nc2cc3c(cc2OC)CCN3C(=O)CN(C)C)nc2[nH]ccc12,Potency,[1],inactive
same,Potency,[2],inactive
same,Potency,[3],7.39 µM (active)
same,outcome,[4],inactive
Cc1ccc(C(=O)Nc2cccc(C(F)(F)F)c2)cc1-c1ccc2nc(NCCN3CCOCC3)ncc2c1,Potency,[1],inactive
same,Potency,[2],inactive
same,Potency,[5],inactive
same,Potency,[9],inactive
same,Potency,[16],8.27 µM (active)
same,outcome,[4],inactive
Cc1ccc(CN2CCNCC2)cc1NC(=O)CNc1ccc(F)c(F)c1,Potency,[1],inactive
same,Potency,[2],inactive
same,Potency,[3],inactive
same,outcome,[4],inactive
Fc1cc(-c2cccc3ncc(-c4cnn(C5CCNCC5)c4)nc23)cc(F)c1CN1CCOCC1,Potency,[1],inactive
same,Potency,[2],inactive
Clc1cccc(-n2nnnc2NCc2ccccc2Oc2ccccn2)c1Cl,Potency,[1],inactive
same,Potency,[2],inactive
CN(C)CC(C)(C)CNc1nn2c(-c3ccccc3)nnc2cc1C1CCC1,Potency,[1],inactive
same,Potency,[2],inactive
same,Potency,[3],inactive
same,outcome,[4],inactive
Clc1cccc(-c2nnnn2Cc2cccnc2)c1Cl,Potency,[1],inactive
same,Potency,[2],inactive
Cc1cc(CN2CCN(c3c(Br)cnc4nc(-c5ccc(N6CCN(C)CC6)cc5)[nH]c34)CC2)no1,Potency,[1],inactive
same,Potency,[2],inactive
same,Potency,[5],inactive
same,Potency,[6],inactive
same,outcome,[4],inactive
CCN(CC)CCNC(=O)c1ccc2nc(-c3ccccc3)c(-c3ccc(CN4CCC(n5c(=O)[nH]c6ccccc65)CC4)cc3)nc2c1,Potency,[1],inactive
same,Potency,[2],inactive
same,Potency,[3],6.58 µM (active)
same,outcome,[4],inactive
CC(C)(O)c1cc2nc(-c3cnc(N)nc3)nc(N3CCOCC3)c2s1,Potency,[1],inactive
same,Potency,[2],inactive
C=CCn1c(=O)c2cnc(Nc3ccc(N4CCN(C)CC4)cc3)nc2n1-c1cccc(C(C)(C)O)n1,Potency,[1],inactive
same,Potency,[2],inactive
same,Potency,[3],inactive
same,outcome,[4],inactive
C=CC(=O)Nc1cccc(Oc2nc(Nc3ccc(N4CCN(C)CC4)cc3OC)ncc2Cl)c1,Potency,[1],inactive
same,Potency,[2],inactive
NC(=O)c1c(OCc2c(F)cc(Br)cc2F)nsc1NC(=O)NCCCCN1CCCC1,Potency,[1],inactive
same,Potency,[2],inactive
same,Potency,[3],33 µM (active)
same,outcome,[4],inactive
CC[C@@H]1C(=O)N(C)c2cnc(Nc3ccc(C(=O)NC4CCC(N5CCN(CC6CC6)CC5)CC4)cc3OC)nc2N1C(C)C (some centres not stated),Potency,[1],inactive
same,Potency,[2],inactive
same,Potency,[3],6.58 µM (active)
C=CC(=O)N1CCC[C@@H](n2nc(-c3ccc(Oc4ccccc4)cc3)c3c(N)ncnc32)C1,Potency,[1],inactive
same,Potency,[2],inactive
